Assay outcomes deposited in PubChem BioAssay by National Center for Advancing Translational Sciences (NCATS).
OvCa metastasis = inhibitors of ovarian cancer cell adhesion and invasion in omental model. SKOV3ip1-GFP adhesion/invasion on 3D omental model, fluorescence. Potency, µM (highest dose often 45.8 µM), inactives show top-dose activity change, negative = inhibition, hits mostly inhibitors. 46,000 compounds, 0.1% hits. AID 1963576;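 further: plate controls were DMSO wells for no effect and tomatine positive control wells for full effect; nearly all actives have a fitted effect of over 65% in size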
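Primary human omental fibroblast/mesothelial 3D culture pre-formed 48 h. SKOV3ip1-GFP cells added with compounds (0.36-46 umol/L), incubated 2 h RT/16 h 37 C, fixed; GFP cells quantified at 488/509 nm.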
PMP22 txn prim = modulates PMP22 transcription in S16 Schwann cells. S16 Pmp22-F2sN Schwann cells, FLuc/NLuc coincidence luminescence, 24 h. AID 1508649. 43,000 compounds, 2% hits. Potency, µM (titrated, usually from 57.5 µM), for the others: at the highest dose activity change, negative = inhibition, usual class: inhibitors; active means clear falling dose curves in both reporters; inconclusive means both reporters move, but less clearly or upward; inactive means either reporter flat; the % is the NLuc reporter signal
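qHTS, 1536-well. Cells seeded, compounds added by pin tool, 24 h 37C. Nano-Glo reagent 1 (lysis/FLuc), 10 min RT, read; Stop&Glo, 10 min RT, read NLuc.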
p53null 32C kill = selectivity test: cytotoxicity in p53 null cells, permissive temperature; Potency, µM (top dose mostly 46.1 µM), inactives show at the top dose activity change, negative = cytotoxicity, most hits filed as cytotoxic; 55,000 compounds, 0.62% hits; H1299-neo p53 null cells, ATP luminescence, 24 h, 32C; AID 903;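 further: 0% = DMSO only and -100% = full killing by 100 µM tamoxifen; nearly all actives have a fitted effect of over 55% in size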
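Cells lacking p53 (H1299-neo) are plated at 600 per well and allowed to settle overnight at 37C. Test compounds (up to 46 uM) are added and held 24 hours at 32C, then ATP is quantified by luminescence.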
p53null 39C kill = p53 null cell cytotoxicity, nonpermissive temperature; H1299 p53-null (neo) cells, 39C, ATPlite viability, 24 h; Potency, µM (series often up to 46.1 µM), for the others: at the highest dose activity, negative = cell killing, usual class: cytotoxic; 55,000 compounds, 0.97% hits; AID 904;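 further: 0% = DMSO only and -100% = full killing by 100 µM tamoxifen; nearly all actives have a fitted effect of over 50% in size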
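Cells seeded at 600/well, 37C overnight. Compound added (up to 46 uM), plates shifted to 39C for 24 hr. ATPlite added, luminescence read after 20 min at room temperature.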
mTORC1 inh = inhibitors of mTORC1 signaling in Tsc2-/- p53-/- MEF cells. Tsc2-/- p53-/- MEF, phospho-rpS6 immunofluorescence/PI, 24 h. Potency, µM (doses to about 38.3 µM), for inactives: at the highest dose activity change, negative = inhibition, hits mostly inhibitors. 44,000 compounds, 0.78% hits;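 further: plate controls were DMSO for no effect and rapamycin for full effect; nearly all actives have a fitted effect of over 50% in size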
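Plate MEFs (Tsc2-/-, p53-/-, empty vector) in DMEM/10% FBS; after 24 h add compound, incubate 24 h at 37 degree Celsius; fix in PFA/TX-100, block, stain phospho-rpS6 and 10 uM PI; scan at 488 nm; report % positive cells.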
S16 F2sN tox = toxic to S16 Pmp22-F2sN Schwann cells. S16 Pmp22-F2sN Schwann cells (luciferase reporters placed in the Pmp22 gene) viability, CellTiter-Glo, 24 h. Potency, µM (titrated, usually from 57.5 µM), for the others: at the top dose activity change, negative = cytotoxicity, actives largely listed as cytotoxic. 43,000 compounds, 0.48% hits. AID 1508642; further: nearly all actives have a fitted effect of over 65% in size
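Seed 500-1,000 S16 Pmp22-F2sN cells per well in phenol-red-free DMEM with 10% heat-inactivated FBS; pin-add 23 nL compound; incubate 24 h at 37C; add CellTiter-Glo, wait 15 min protected from light; read luminescence.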
Starred values were filed as active, the others as inactive; i = inactive; ? = inconclusive; / = no result given; [ ] = another dose, or the depositor's remark. Most compounds without a hit are left out; they make up all but 3.1% or so of the library. Unless noted, the call rests on the fitted dose curve; in most records, active means well fitted curve in the direction sought with a large enough effect; inconclusive means small, poorly fitted or top-dose-only effect, or another doubt; inactive means no such curve, though single readings can be large; an effect the other way counts as inactive or inconclusive. Unless noted, on the % scale 0 is the no-effect control and ±100 the full control effect; potency means the concentration at half of the fitted maximal effect.

SMILES	OvCa metastasis	PMP22 txn prim	p53null 32C kill	p53null 39C kill	mTORC1 inh	S16 F2sN tox
CN1CCN(CCCNC(=O)Cn2c(-c3cccs3)cc3ccccc32)CC1	14.2%	?	0.7%	-4.9%	-8.2%	12.3%
COc1cc2ncnc(Nc3ccc(F)c(Cl)c3)c2cc1NC(=O)C=CCN1CCCCC1	-1.3%	/	/	/	/	/
CCN1CCN(c2cc(C)c3cc(NC(=O)/C=C/c4ccc(OCCC(C)C)cc4)ccc3n2)CC1	-21.2%	?	-3.5%	?	4.14µM*	?
COc1ccc(S(=O)(=O)NCC(c2ccco2)S(=O)(=O)c2ccc(C)cc2)cc1F (configuration not stated)	2.3%	?	9.1%	-1.5%	-6.1%	?
COc1cccc(NC(=O)CSc2nnc(-c3cccc(OC)c3)o2)c1	4.2%	-15.3%	15.8µM*	6.31µM*	-14.8%	-7.6%
Cc1ccc(NC(=O)CSc2ncc3c(n2)-c2ccc(Cl)cc2N(C)S3(=O)=O)cc1F	5.9%	?	1.0%	-3.0%	-7.6%	9.5%
COc1ccc(OC)c(NC(=O)c2noc3c2CCCC3)c1	1.5%	-7.6%	-5.8%	-14.6%	3.5%	-4.1%
CCC(=O)C1=C(c2ccc(F)cc2)N(C(=O)CC)n2cnnc2S1	i	?	-2.1%	-1.1%	11.7µM*	?
Cc1ccc(NC(=O)c2nc(S(=O)(=O)Cc3ccc(F)cc3)ncc2Cl)cc1C	11.2µM*	7.27µM*	20µM*	?	?	10µM*
c1ccc(-n2ncc3c(NC4CCCC4)ncnc32)cc1	-4.8%	-9.7%	15.8µM*	?	0.0%	18.1%
CC(=O)C1=C(c2ccc(Cl)c(Cl)c2)N(C(C)=O)n2cnnc2S1	?	?	12.1%	-22.5%	14.7µM*	?
Cn1cc(-c2ccc3nnc(Sc4ccc5ncccc5c4)n3n2)cn1	-1.3%	/	/	/	/	/
Cc1cccc(OCCCSc2nc(-c3ccc(C(C)(C)C)cc3)nc3cc(=O)[nH]n23)c1C	i	-38.4%	43.4%	12.6µM*	-1.8%	1.1%
Cc1ccc2[nH]cc(C(c3ccccc3)c3ccc(Cl)s3)c2c1 (configuration not stated)	-7.5%	-29.7%	20µM*	25.1µM*	?	?
COc1ccc(-c2noc(-c3cccc(OC)c3OC)n2)cc1	-1.7%	-0.5%	12.6µM*	17.8µM*	-13.7%	2.8%
Cc1ccccc1Nc1c(-c2ccc(N3CCOCC3)cc2)nc2ncccn12	-4.8%	18.7%	12.6µM*	12.6µM*	4.3%	-2.0%
CCOc1cc(CNCCc2ccccc2)ccc1OCC(=O)NC(C)(C)C	/	/	-1.0%	15.8µM*	/	/
O=C(C=CC#Cc1cccc(NS(=O)(=O)c2ccccc2)c1)NO	-9.7%	/	/	/	/	/
Cc1cncn1CCc1nc2c3ccccc3nc(SCC(=O)Nc3cccc(Cl)c3)n2n1	?	?	?	?	?	28.2µM*
COc1ccc(C(=O)Nc2nnc(C)s2)cc1	-6.1%	1.7%	10µM*	?	-4.7%	28.1%
COC(=O)c1ccc(NC(=O)CSc2nnc3c4ccccc4n(C(C)C)c3n2)cc1	i	-24.5%	-0.2%	4.2%	-0.9%	5.8%
CCn1c(=NC(=O)c2ccc3c(c2)OCCO3)sc2c(C)ccc(OC)c21	i	9.17µM*	-18.0%	?	-18.6%	2.4%
COc1ccc(CSc2nc3ccncc3n2Cc2nc(-c3ccc(OC)c(OC)c3)oc2C)cc1	2.7%	-61.9%	12.6µM*	?	-4.7%	-21.0%
CCOC(=O)[C@@H](N)Cc1ccc(-c2cc(O[C@H](c3ccc(Cl)cc3-n3ccc(C)n3)C(F)(F)F)nc(N)n2)cc1	-11.7%	/	/	/	/	/
